Drawing on PubChem BioAssay AID602413 (Johns Hopkins Ion Channel Center, 2012), this text covers activation (ratio percentage) for 59 compounds.

The structures appear in SMILES notation. Screen size: about 1,200 compounds; about 150 (12%) were called active.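 The calls were made as follows: active = ratio at least 3 SD above the weak peptide control, stable starting fluorescence, no direct agonism earlier; inactive = the rest.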 These entries were drawn from the full list.

The target of this assay is Mas-related G-protein coupled receptor member X1 (Homo sapiens) (UniProt Q96LB2). Nature of the assay: MrgX1 positive allosteric modulators, duplicate retest, confirmation, HEK293 cells, Fluo-4 calcium flux (AID 602413).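 Also: compound followed by low BAM8-22 agonist challenge near EC20.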 Conditions: MrgX1-HEK293, Fluo-4 calcium fluorescence, FDSS, at 10 µM; hits give high values.
Sequence of Mas-related G-protein coupled receptor member X1 (Homo sapiens) (Q96LB2 whole entry, looked up): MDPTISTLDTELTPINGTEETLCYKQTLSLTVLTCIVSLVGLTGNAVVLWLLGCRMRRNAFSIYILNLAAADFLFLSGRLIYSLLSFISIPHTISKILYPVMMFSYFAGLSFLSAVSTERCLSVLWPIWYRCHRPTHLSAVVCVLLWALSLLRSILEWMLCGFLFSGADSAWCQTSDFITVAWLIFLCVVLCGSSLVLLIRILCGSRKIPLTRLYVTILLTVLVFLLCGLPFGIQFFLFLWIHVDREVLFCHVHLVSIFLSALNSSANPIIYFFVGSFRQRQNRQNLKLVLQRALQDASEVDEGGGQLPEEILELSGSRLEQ
Turning to `Brc1ccccc1C1Nc2cccc3cccc(c23)N1`, the activation (ratio percentage) result was “inactive”.
`Cc1ccc2c(C)c(C(=O)N(C)CCC3CCCCO3)oc2c1C` (centres undefined): the activation (ratio percentage) entry is “inactive”.
Under `O=C(Nc1ccccc1N1CCCCC1)c1ccc2nccnc2c1` stands 11.5% (active).
The result for `CCC(C)Sc1nc(C)nc2c1c(=O)n(C)c(=O)n2C` (centres undefined) reads “inactive”; that for `COc1ccc(Cc2nc(-c3ccccn3)no2)cc1OC`, “inactive”; that for `COc1ccc(OC)c(Nc2nc3ccccc3n3cnnc23)c1`, “inactive”.
For `O=C(c1ccc(OC2CCN(C(=O)c3cccnc3)CC2)cc1)N1CCCCCC1`, the activation (ratio percentage) entry is “inactive”.
For the compound `CC(C)CC(=O)N/C(N)=N/c1nc2ccccc2s1`, the activation (ratio percentage) result is “inactive”.
Consider `Cc1cc2ncn(CCCCOc3ccccc3)c2cc1C`, for which the activation (ratio percentage) result was “inactive”.
Regarding `COC(=O)c1c(NC(=O)CN(c2ccc(C)c(C)c2)S(C)(=O)=O)sc2c1CCCC2`, the activation (ratio percentage) entry is “inactive”.
For `Cc1ccc(N/C(N)=N/c2nc(C(F)(F)F)cc(C(F)(F)F)n2)cc1`, the activation (ratio percentage) result is “inactive”.
In the case of `COC(=O)Cn1c(O)c(N=NC(=O)OC)c2ccccc21`, the activation (ratio percentage) result was “inactive”.
With `Nc1ccc(Oc2ccc(Cl)cc2)cc1`, the activation (ratio percentage) entry was “inactive”.
For `O=C1C(Cc2ccc(O)cc2)NC(=S)N1Cc1ccccc1` (centres undefined), the activation (ratio percentage) result is “inactive”.
In the case of `Cc1nn(C(=O)c2ccoc2C)c(N)c1-c1ccccc1`, the activation (ratio percentage) entry was “inactive”.
For the compound `COc1cc(C(F)(F)F)nc2c(Br)c(C(C)(C)C)nn12`, the activation (ratio percentage) entry was “inactive”.
With `Cc1ccc(OC(=O)c2cc3ccccc3o2)cc1`, the activation (ratio percentage) result is “inactive”.
In the case of `CC1(C)CC2CC(C)(CN2c2ncnc3ccc(Br)cc23)C1` (centres undefined), the activation (ratio percentage) is 29.4% (active).
In the case of `CCOCc1nnc(NC(=O)CCC2CCCCC2)s1`, the activation (ratio percentage) entry was “inactive”.
As to `O=C(Oc1ccc(C(=S)N2CCOCC2)cc1)c1ccc(F)cc1`, the activation (ratio percentage) result was “inactive”.
On to `CCOc1ccc(NC(=O)N2CC=C(n3c(=O)[nH]c4ccccc43)CC2)cc1`, for which the activation (ratio percentage) result was “inactive”.
`Fc1cccc(Cl)c1COc1ccc(-c2nnco2)cc1`: the activation (ratio percentage) result is “inactive”.
The result for `CCOC(=O)N1CCN(C(=O)COCc2cc(-c3ccc4c(c3)OCO4)on2)CC1` reads “inactive”.
Take `OCCn1c(-c2ccccc2)csc1=Nc1ccccc1`: the activation (ratio percentage) result is “inactive”.
In the case of `Nc1cc(OC(=O)c2ccccc2Br)nn1S(=O)(=O)c1ccccc1`, the activation (ratio percentage) result is “inactive”.
In the case of `COC(=O)Cc1cc(=O)n(-c2nc3ccccc3s2)[nH]1`, the activation (ratio percentage) result was “inactive”.
Turning to `COc1cc(C)c(C)cc1S(=O)(=O)N1CCCc2ccccc21`, the activation (ratio percentage) was 12.4% (active).
In the case of `CCOc1ccc2nc(/N=C/c3nc(-c4ccccc4)oc3O)sc2c1`, the activation (ratio percentage) entry was “inactive”.
Consider `CC(=O)N1c2ccc(S(=O)(=O)N3CCCC(C(=O)Nc4cccc(Cl)c4)C3)cc2CC1C` (centres undefined), for which the activation (ratio percentage) entry is “inactive”.
With `O=C(Nc1cccc(Cl)c1)c1cncn1-c1ccc(F)cc1`, the activation (ratio percentage) entry is “inactive”.
Consider `Cc1cccc(NC(=O)C(C)N2C(=O)C3C4CC(C(Br)C4Br)C3C2=O)c1` (centres undefined), for which the activation (ratio percentage) is 11.6% (active).
The result for `Cc1ccc(S(=O)(=O)N(C)c2nc3ccccc3n3c(C(C)C)nnc23)cc1` reads 27.8% (active); that for `COc1ccc(NC(=O)c2cc(-c3ccc(C)o3)nc3ccccc23)cc1`, “inactive”; that for `Cc1c(C(=O)N2CCCc3ccccc32)sc2nc(-c3ccccc3)cn12`, “inactive”.
As to `CC(C)CNc1ncnc2c1cnn2Cc1ccc(Cl)cc1`, the activation (ratio percentage) result is “inactive”.
As to `COc1ccc(C(=O)NC(=S)NC2CCCCC2)cc1`, the activation (ratio percentage) entry was “inactive”.
Regarding `COc1cccc(-c2cnc(OC(C)(C)C)nc2OC(C)(C)C)c1`, the activation (ratio percentage) entry was “inactive”.
Take `COCCNC(=O)C1CCN(S(=O)(=O)c2ccc3c(c2)OCCO3)CC1`: the activation (ratio percentage) result was “inactive”.
With `Cc1c(C(=O)N2CCN(c3ccc(F)cc3)CC2)oc2c1C(=O)CCC2`, the activation (ratio percentage) result is “inactive”.
For the compound `O=C(Nc1nc2c(F)cc(F)cc2s1)C1COc2ccccc2O1` (centres undefined), the activation (ratio percentage) entry is “inactive”.
As to `Cc1ccc(-n2cnc3ncnc(-c4ccccc4)c32)cc1`, the activation (ratio percentage) result was “inactive”.
With `Cc1ccnc(NC(=O)C(C)N2C(=O)c3ccccc3C2=O)c1` (centres undefined), the activation (ratio percentage) result is “inactive”.
In the case of `COc1ccc(-c2cc(C(F)(F)F)nc(S(C)(=O)=O)n2)cc1OC`, the activation (ratio percentage) result is “inactive”.
As to `Cc1ccc2c(c1)c1ncnc(N3CCc4ccccc4C3)c1n2C`, the activation (ratio percentage) result is “inactive”.
Under `Cc1occc1C(=O)Nc1nnc(-c2ccncc2)s1` stands “inactive”; under `NC(=O)c1c(Nc2nc3c(F)cccc3s2)sc2c1CCCC2`, 15.4% (active).
As for `CCN(c1cccc(C)c1)S(=O)(=O)c1ccc(-c2coc(C)n2)cc1`, the activation (ratio percentage) result was “inactive”.
For `Cc1nc2ccccc2cc1OCc1ccc(F)cc1`, the activation (ratio percentage) result was “inactive”.
For the compound `O=C(Nc1ccccc1N1CCOCC1)c1csc2c1CCCC2`, the activation (ratio percentage) result is “inactive”.
Consider `Cc1ccc2nc(Nc3ccccc3)cc(C)c2c1`, for which the activation (ratio percentage) result is “inactive”.
In the case of `O=C(c1cccc(S(=O)(=O)Nc2ccccc2Cl)c1)N1CCN(C(=O)c2ccco2)CC1`, the activation (ratio percentage) result is “inactive”.
`CCOc1ccc(C2=CC(c3ccccc3)n3ncnc3N2)cc1` (centres undefined): the activation (ratio percentage) result is “inactive”.
For the compound `CN1/C(=C\C=C2\N=C(c3ccc(F)cc3)OC2=O)C(C)(C)c2ccccc21`, the activation (ratio percentage) result is “inactive”.
Turning to `Cc1nonc1C1CCCN1Cc1nc(-c2ccc(F)cc2F)oc1C` (centres undefined), the activation (ratio percentage) entry was “inactive”.
`COc1ccc(C2SCCN2S(=O)(=O)c2ccccc2)cc1OC` (centres undefined): the activation (ratio percentage) entry is “inactive”.
Take `Cc1cccc(Cn2cnc3c(N)c(C)c(C)cc32)c1`: the activation (ratio percentage) entry was “inactive”.
With `COc1ccc(Nc2nnc(C)c3ccccc23)cc1`, the activation (ratio percentage) result is “inactive”.
Take `CCc1ccc(N(CC(=O)Nc2sc3c(c2C(=O)OC)CCCC3)S(C)(=O)=O)cc1`: the activation (ratio percentage) entry is “inactive”.
As to `O=C(COC(=O)c1ccc(NS(=O)(=O)c2cccs2)cc1O)Nc1ccc(F)cc1`, the activation (ratio percentage) entry is “inactive”.
